Data taken from PubChem BioAssay (NCI).
About 83,000 compounds went through this panel and 20% of them were active in at least one assay; those are over-represented in the sample as a whole.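 Compound tested at a single concentration for 48 hours in 96-well plates; a percent growth value below 10 was scored as active.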 Values without a mark were called inactive. Activity calls are given as the source filed them.

Test system: U251 CNS
Assay: NCI-60 one-dose screen, 48 h (100 = growth as untreated, 0 = no growth, -100 = all killed)
Conditions: 10 µM unless noted

Compared with `COc1cc(/C=C/C(=O)c2ccc(Nc3ncnc4ccccc34)cc2)cc(OC)c1`, `O=C(CN1CCOCC1)Nc1ccc2ncnc(Nc3ccc(Oc4cccc(F)c4)c(Cl)c3)c2c1` is higher in growth: 34.2% for the first, 85.7% for the second.

Compared with `COc1ccc(C(=O)c2cc3c(N)c(C(=O)Nc4cccc(OC)c4)sc3nc2C)cc1`, `COc1ccc(C(=O)c2cc3c(N)c(C(=O)Nc4ccc(Br)cc4)sc3nc2C)cc1` is higher in growth: 15.1% for the first, 58.7% for the second.

First: CCC(C)N(CCNc1cc(OC)cc2cccnc12)CCC(C)C (stereo unspecified)
Second: COc1ccc(-c2nc(SCC(C)C)nc(N/N=C(/C)c3ccc(OC)c(OC)c3)c2C#N)cc1
The growth of the first is lower: 84% for the first, 89.6% for the second.

Going from `S=c1[nH]cccc1-c1nnc2n1Nc1nc3ccccc3cc1CS2` to `O=S(=O)(c1cccc(NC2=Nc3cccc4cccc2c34)c1)N1CCCC1`, the growth falls from 103% to 65.7%.

First: NC(=O)C1(N2CCCCC2)CCN(CCCC(=O)c2ccc(F)cc2)CC1
Second: O=C(O)c1cn(C2CC2)c2cc(N3CCN(C(=O)C[n+]4cccc5ccccc54)CC3)c(F)cc2c1=O
The growth of the first is lower: 23.2% for the first, 64.4% for the second.

Compared with `O=c1[nH]nc(-c2ccc(Br)cc2)cc1Cc1ccc(O)cc1`, `COc1ccccc1-c1c(-c2ccc(Cl)cc2)c2cc3c(cc2[nH]c1=O)OCCO3` is lower in growth: 105% for the first, 75.3% for the second.

First: N/C(=N\N=C\c1cc2ccccc2s1)N/N=C/c1cc2ccccc2s1
Second: O=C(N/N=C/c1ccc(F)cc1)c1ccccc1Nc1cccc(C(F)(F)F)c1
The growth of the first is higher: 113% for the first, 100% for the second.

Compared with `CC1=NNC(=O)C1CCC(=O)N/N=C(\C)c1ccc2ccccc2c1` (stereo unspecified), `COc1ccc(C(=O)c2cc3c(N)c(C(=O)Nc4cccc(Cl)c4C)sc3nc2C)cc1` is lower in growth: 109% for the first, 14.4% for the second.

Compared with `COc1ccc(Cn2nc(-c3ccccc3)c3c2CCc2cnoc2-3)cc1`, `COc1ccc(-c2nc(N/N=C/c3c[nH]c4ccccc34)nc(N3CCOCC3)c2C#N)cc1` is lower in growth: 78% for the first, 58.7% for the second.

Going from `O=C(O)CNC(=O)CN1C(=O)c2ccccc2C1=O` to `CC(C)(O)C1CCCN1C(=O)c1ccccc1I` (stereo unspecified), the growth rises from 96.8% to 98.3%.

First: O=C1CCCCCCCCC(O)C(O)CCCC(c2cccs2)O1 (stereo unspecified)
Second: COC(=O)Nc1ccc(NC(=O)OC)cc1
The growth of the first is lower: 98.3% for the first, 99.1% for the second.

Going from `COc1ccc(-c2nc(SC)nc(N3CCOCC3)c2C#N)cc1` to `CC(C)Sc1nc(NN)c(C#N)c(-c2ccccc2)n1`, the growth rises from 91.1% to 100%.

Compared with `CC(=O)NCCCS(=O)(=O)O`, `O=S(=O)(NCCNc1nccc(-c2c(-c3ccc(F)c(O)c3)nc3sccn23)n1)c1ccccc1` is lower in growth: 102% for the first, 98.8% for the second.

First: COc1cc2nnn3c4ncccc4c(N=O)c3c2cc1OC
Second: COc1ccc(-c2ncc(-c3ccccc3)[nH]2)cc1OC
The growth of the first is lower: 45.1% for the first, 113% for the second.

First: Cc1c([N+](=O)[O-])cc(C(C)(C)C)cc1[N+](=O)[O-]
Second: O=C1Nc2c(ccc(Cl)c2Cl)/C1=C/c1ccc(F)cc1
The growth of the first is higher: 95.4% for the first, 92.8% for the second.

`OC1(c2ccc(Cl)c(C(F)(F)F)c2)CCN(CCCC(c2ccc(F)cc2)c2ccc(F)cc2)CC1` was tested, and the growth was -93.1% (active).
With `CC1CCN(C(=O)OCc2nc3nc(Cl)nc(N4CCOCC4)c3[nH]2)CC1` the growth was -89.2% (active).
For `COc1cc(C2CC(c3cccc(Nc4ccncc4)c3)=NN2c2cc(Cl)cc(Cl)c2)cc(OC)c1OC` (stereo unspecified), the growth was -51.1% (active).
`Cn1c(COC(=O)NCCN2CCOCC2)nc2c(N3CCOCC3)nc(-c3ccccc3)nc21` was tested, and the growth was -52.5% (active).
With `O=C(OCc1nc2nc(Cl)nc(N3CCOCC3)c2[nH]1)n1ccnc1` the growth was 1.06% (active).
In the case of `COc1cccc(/C=C2\COc3ccc(-c4ccccc4)cc3C2=O)c1`, the growth is reported as -56.1% (active).
In the case of `CN1CCN(c2cc(F)c(NC3=C(Cl)C(=O)c4ncccc4C3=O)c(F)c2)CC1`, the growth is reported as -9.88% (active).
In the case of `Cc1cc(NC(=O)c2cnc(N3CCN(CCOCCOCCOCCOCCC(=O)N[C@H](C(=O)N4C[C@H](O)C[C@H]4C(=O)N[C@@H](C)c4ccc(-c5scnc5C)cc4)C(C)(C)C)CC3)cn2)c2ncccc2c1`, the growth is reported as 4.36% (active).

Test system: PC-3 prostate
Assay: as above
Conditions: 10 µM unless noted

Going from `COc1cc(/C=C/C(=O)c2ccc(Nc3ncnc4ccccc34)cc2)cc(OC)c1` to `O=C(CN1CCOCC1)Nc1ccc2ncnc(Nc3ccc(Oc4cccc(F)c4)c(Cl)c3)c2c1`, the growth rises from 43.9% to 59.3%.

First: COc1ccc(C(=O)c2cc3c(N)c(C(=O)Nc4cccc(OC)c4)sc3nc2C)cc1
Second: COc1ccc(C(=O)c2cc3c(N)c(C(=O)Nc4ccc(Br)cc4)sc3nc2C)cc1
The growth of the first is lower: 28.7% for the first, 74.2% for the second.

Going from `CCC(C)N(CCNc1cc(OC)cc2cccnc12)CCC(C)C` (stereo unspecified) to `COc1ccc(-c2nc(SCC(C)C)nc(N/N=C(/C)c3ccc(OC)c(OC)c3)c2C#N)cc1`, the growth falls from 79.3% to 52.5%.

Compared with `S=c1[nH]cccc1-c1nnc2n1Nc1nc3ccccc3cc1CS2`, `O=S(=O)(c1cccc(NC2=Nc3cccc4cccc2c34)c1)N1CCCC1` is lower in growth: 107% for the first, 52.4% for the second.

Going from `NC(=O)C1(N2CCCCC2)CCN(CCCC(=O)c2ccc(F)cc2)CC1` to `O=C(O)c1cn(C2CC2)c2cc(N3CCN(C(=O)C[n+]4cccc5ccccc54)CC3)c(F)cc2c1=O`, the growth rises from 30.2% to 77.1%.

Compared with `O=c1[nH]nc(-c2ccc(Br)cc2)cc1Cc1ccc(O)cc1`, `COc1ccccc1-c1c(-c2ccc(Cl)cc2)c2cc3c(cc2[nH]c1=O)OCCO3` is lower in growth: 80.4% for the first, 41.5% for the second.

Compared with `N/C(=N\N=C\c1cc2ccccc2s1)N/N=C/c1cc2ccccc2s1`, `O=C(N/N=C/c1ccc(F)cc1)c1ccccc1Nc1cccc(C(F)(F)F)c1` is lower in growth: 97.4% for the first, 96.2% for the second.

Going from `CC1=NNC(=O)C1CCC(=O)N/N=C(\C)c1ccc2ccccc2c1` (stereo unspecified) to `COc1ccc(C(=O)c2cc3c(N)c(C(=O)Nc4cccc(Cl)c4C)sc3nc2C)cc1`, the growth falls from 94.9% to 21.7%.

First: COc1ccc(Cn2nc(-c3ccccc3)c3c2CCc2cnoc2-3)cc1
Second: COc1cccc(/C=C2\COc3ccc(-c4ccccc4)cc3C2=O)c1
The growth of the first is higher: 52.9% for the first, 19.4% for the second.

Compared with `O=C(O)CNC(=O)CN1C(=O)c2ccccc2C1=O`, `CC(C)(O)C1CCCN1C(=O)c1ccccc1I` (stereo unspecified) is lower in growth: 84.1% for the first, 80.7% for the second.

Going from `O=C1CCCCCCCCC(O)C(O)CCCC(c2cccs2)O1` (stereo unspecified) to `CN1CCN(c2cc(F)c(NC3=C(Cl)C(=O)c4ncccc4C3=O)c(F)c2)CC1`, the growth falls from 88.2% to 11.8%.

Compared with `COC(=O)Nc1ccc(NC(=O)OC)cc1`, `COc1ccc(-c2ncc(-c3ccccc3)[nH]2)cc1OC` is higher in growth: 77.7% for the first, 112% for the second.

First: COc1ccc(-c2nc(SC)nc(N3CCOCC3)c2C#N)cc1
Second: COc1ccc(-c2nc(N/N=C/c3c[nH]c4ccccc34)nc(N3CCOCC3)c2C#N)cc1
The growth of the first is higher: 81.1% for the first, 74.3% for the second.

First: CC(=O)NCCCS(=O)(=O)O
Second: O=S(=O)(NCCNc1nccc(-c2c(-c3ccc(F)c(O)c3)nc3sccn23)n1)c1ccccc1
The growth of the first is higher: 83.9% for the first, 67.8% for the second.

First: CC(C)Sc1nc(NN)c(C#N)c(-c2ccccc2)n1
Second: COc1cc2nnn3c4ncccc4c(N=O)c3c2cc1OC
The growth of the first is higher: 85.1% for the first, 74.8% for the second.

Going from `Cc1c([N+](=O)[O-])cc(C(C)(C)C)cc1[N+](=O)[O-]` to `O=C1Nc2c(ccc(Cl)c2Cl)/C1=C/c1ccc(F)cc1`, the growth falls from 95.3% to 79.3%.

In the case of `OC1(c2ccc(Cl)c(C(F)(F)F)c2)CCN(CCCC(c2ccc(F)cc2)c2ccc(F)cc2)CC1`, the growth is reported as -65.5% (active).
In the case of `CC1CCN(C(=O)OCc2nc3nc(Cl)nc(N4CCOCC4)c3[nH]2)CC1`, the growth is reported as -59.2% (active).
With `COc1cc(C2CC(c3cccc(Nc4ccncc4)c3)=NN2c2cc(Cl)cc(Cl)c2)cc(OC)c1OC` (stereo unspecified) the growth was -36.1% (active).
`Cn1c(COC(=O)NCCN2CCOCC2)nc2c(N3CCOCC3)nc(-c3ccccc3)nc21` was tested, and the growth was -71.2% (active).
In the case of `O=C(OCc1nc2nc(Cl)nc(N3CCOCC3)c2[nH]1)n1ccnc1`, the growth is reported as -24.5% (active).
`Cc1cc(NC(=O)c2cnc(N3CCN(CCOCCOCCOCCOCCC(=O)N[C@H](C(=O)N4C[C@H](O)C[C@H]4C(=O)N[C@@H](C)c4ccc(-c5scnc5C)cc4)C(C)(C)C)CC3)cn2)c2ncccc2c1` was tested, and the growth was 1.95% (active).
